# From PubChem BioAssay AID493170 (National Center for Advancing Translational Sciences (NCATS), 2011)
# Inconclusive results are not listed. Entries that show only a call come without a potency. Calls of active or inactive are those of the source. Calls follow the shape of the dose curve; as a rule, active = well fitted inhibition curve with a large enough effect; inconclusive = small, poorly fitted or top-dose-only effect, or effect the other way; inactive = flat fitted curve, though single readings scatter.
# Biological target: Ubiquitin carboxyl-terminal hydrolase 2 (Homo sapiens) (UniProt O75604)
# Test: Ub-rhodamine 110 based assay for inhibitors Ubiquitin-specific Protease USP2a; also: nearly all actives have a fitted effect of over 50% in size
# Conditions: USP2a Ub-rhodamine110 cleavage, fluorescence; series mostly up to 38.3 µM
# Method in brief: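 Kinetic fluorescence (485/531 nm) read each minute over 7 min after adding Ub-Rhod110 (150 nM final) to USP2a (5 nM final). The enzyme had 30 min RT exposure to compounds beforehand in Tris pH 8.0 buffer with CaCl2, CHAPS and beta-ME.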
# Potency is read from the fitted curve at half-maximal effect.
# Chain of Ubiquitin carboxyl-terminal hydrolase 2 (Homo sapiens) (O75604 whole entry, looked up): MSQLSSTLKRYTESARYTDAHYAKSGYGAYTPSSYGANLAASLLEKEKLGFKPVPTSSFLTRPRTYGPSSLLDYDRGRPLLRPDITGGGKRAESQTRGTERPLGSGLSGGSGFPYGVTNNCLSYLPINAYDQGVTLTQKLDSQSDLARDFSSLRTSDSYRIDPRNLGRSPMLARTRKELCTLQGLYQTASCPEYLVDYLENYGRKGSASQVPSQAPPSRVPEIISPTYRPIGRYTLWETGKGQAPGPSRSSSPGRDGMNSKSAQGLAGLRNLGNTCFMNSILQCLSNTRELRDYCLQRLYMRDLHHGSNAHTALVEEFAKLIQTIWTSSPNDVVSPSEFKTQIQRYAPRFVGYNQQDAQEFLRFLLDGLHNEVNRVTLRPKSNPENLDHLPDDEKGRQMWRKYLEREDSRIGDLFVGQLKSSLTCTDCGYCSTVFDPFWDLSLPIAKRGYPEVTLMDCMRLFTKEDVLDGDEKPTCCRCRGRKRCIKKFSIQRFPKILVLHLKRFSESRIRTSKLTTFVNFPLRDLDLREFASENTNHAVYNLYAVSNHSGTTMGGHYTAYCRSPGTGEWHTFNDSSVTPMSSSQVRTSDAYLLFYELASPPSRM
row,SMILES,Potency
1,COc1cc(C(=O)OC2CCCCC2=O)cc(OC)c1C (configuration not stated),11.2 µM (active)
2,CCOc1ccc2nc(NC(=O)Nc3ccccc3)sc2c1,inactive
3,O=C(CSc1ccc2nnc(-c3cccc(F)c3)n2n1)N1CCCc2ccccc21,inactive
4,Cc1ccc(N(CC(=O)Nc2ccc(S(=O)(=O)N3CCOCC3)cc2)S(C)(=O)=O)cc1C,inactive
5,Cc1c(C(=O)NCc2c(F)cc(F)cc2F)oc2ccc(S(=O)(=O)N3CCOCC3)cc12,inactive
6,O=C(NC1CCCCC1)C(c1ccco1)N(C(=O)c1csnn1)c1cccc(F)c1 (configuration not stated),inactive
7,Cn1ccc(=Nc2ccc(NC(=O)c3ccc(N=c4ccn(C)c5ccc([N+](=O)[O-])cc45)cc3)cc2)cc1,inactive
8,Cc1ccc(S(=O)(=O)Nc2ccccc2-c2ccccc2NS(=O)(=O)c2ccc(C)cc2)cc1,8.91 µM (active)
9,O/N=C/c1ccccc1OCc1ccccc1F,inactive
10,CCOC(=O)N1CCN(C(=O)c2cc3c(ccc4ccccc43)oc2=O)CC1,inactive
11,COc1ccc(CCNC(=O)Cc2cc(=O)[nH]c(=O)[nH]2)cc1OC,inactive
12,Cc1ccc(C(=O)N/C(=C/c2ccco2)C(=O)Nc2cccc(C(=O)O)c2)cc1,inactive
13,NC1=NC2(CCC(c3ccccc3)CC2)n2c(nc3ccccc32)N1 (configuration not stated),inactive
14,COCCNCC(=O)N1CCCCCC1,inactive
15,Cc1cc(NC(=O)c2cccc(S(=O)(=O)N(C)C)c2)n(-c2ccccn2)n1,inactive
16,CCN1C(=O)C(NC(C)=O)c2cc(OC)ccc21 (configuration not stated),inactive
17,CCCSCCCNC(=O)CC1Oc2ccccc2NC1=O (configuration not stated),inactive
18,CCc1cc(C(=O)N=Nc2c(O)[nH]c3ccc([N+](=O)[O-])cc23)c2ccccc2n1,11.2 µM (active)
19,O=C(O)c1cccc2c1C(=O)c1ccc(-c3ccc(F)cc3OCc3ccccc3)cc1S2(=O)=O,11.2 µM (active)
20,CCOC(=O)c1[nH]c2ccc(OC)cc2c1NC(=O)CCN1CCC(C)CC1,inactive
21,Cc1ccc(C(=O)NCCCc2ccccc2)s1,inactive
22,Cc1ccc(C=Nc2ccccc2C(N)=O)cc1,inactive
